Laboratory results as given in ChEMBL document CHEMBL1157539, “Thousands of chemical starting points for antimalarial lead identification” (Nature, 2010).

Test system: Plasmodium falciparum
Assay: GSK_TCMDC: Inhibition of Plasmodium falciparum 3D7 in whole red blood cells, using parasite LDH activity as an index of growth. Test compounds present at 2uM
Assay type: functional

| Compound | Inhibition [%] |
| --- | --- |
| c1ccc(COc2ccc(C3CCCCC3)cc2)nc1 | 99 |
| Cc1cc(N(C)CCN(C)C)nc(Nc2ccc(Br)cc2)n1 | 97 |
| O=C(NC(=O)c1ccccc1)NC1CCN(c2ccnc3cc(Cl)ccc23)C1.O=C(O)C(F)(F)F (stereo not drawn) | 100 |
| COc1ccc(C2CC(c3ccccc3O)=NN2C(=O)c2ccco2)cc1OC (stereo not drawn) | 96 |
| CCCc1cc(C(=O)N[C@@H](Cc2ccccc2)[C@H](O)CNC(C)(C)c2cccc(OC)c2)c(F)c(N2CCCC2=O)c1.O=CO | 98 |
| CC(C)c1ccc(NC(=O)c2ccc(NCCCN(C)Cc3ccccc3)c([N+](=O)[O-])c2)cc1 | 100 |
| O=C(Nc1cccc(CN2CCCN(CC3CC3)CC2)c1)c1ccc(Cl)c(Cl)c1.O=C(O)C(F)(F)F | 92 |
| CC(=O)C1=NN(c2ccc(C)cc2)C(c2cccs2)N1c1ccccc1 (stereo not drawn) | 89 |
| N=C1NC(=N)N(OCCCCCCON2C(=N)NC(=N)NC2C=Cc2ccccc2)C(C=Cc2ccccc2)N1 (stereo not drawn) | 97 |
| CN(C)CCN(C)Cc1nc(-c2ccc3c(Nc4ccc(Oc5ccccc5)cc4)ccnc3c2)cs1 | 100 |
| CC(C)CNCc1ccc(-c2cccc(CNc3ccc4ncccc4c3)c2)cc1.O=C(O)C(F)(F)F | 96 |
| Cc1cc(OCC2CCN(c3ncc(C(=O)Nc4ccccc4)cc3Cl)CC2)ccc1F | 91 |
| CC(C)NCc1ccc(-c2ccc(NC(=O)c3ccc(Cl)cc3)cc2)cc1.O=C(O)C(F)(F)F | 90 |
| CCNc1cc(C(=O)N[C@@H](Cc2ccccc2Cl)[C@H](O)CNC2CCCCC2)cc(N2CCCCS2(=O)=O)c1.Cl | 99 |
| Cc1ccc(NC(=O)c2ccc3ncccc3c2)cc1OC1CCN(CCC(C)C)C1.O=C(O)C(F)(F)F (stereo not drawn) | 98 |
| COc1ccccc1CCNc1nc(C)cc(N[C@@H](CC(C)C)C(=O)Nc2ccccc2)n1.O=C(O)C(F)(F)F | 100 |
| O=C1OC2(CCN(C(=O)c3ccc(-n4cnnn4)cc3)CC2)CN1Cc1ccc(Cl)c(Cl)c1 | 97 |
| CCCCCCCN1CC[C@@H](CCC(O)c2ccnc3ccc(OC)cc23)[C@@H](CC)C1 (stereo partly drawn) | 97 |
| COc1ccc(OC)c(-c2cccc(-c3cccc(NC(=O)c4ccc([N+](=O)[O-])o4)c3)n2)c1 | 98 |
| CC(=O)Nc1ccc(OCCCCN(Cc2ccccc2C(F)(F)F)c2ccc(C#N)c(C(F)(F)F)c2)c(Cl)c1 | 98 |
| CN1CCC(NCc2cccc(-c3cccc(S(=O)(=O)NCc4ccccc4)c3)c2)CC1.O=C(O)C(F)(F)F | 100 |
| Cc1cccc2nc(-c3ccc(-c4cccc(C(=O)N5CCCCC5C(C)O)c4)s3)[nH]c12 (stereo not drawn) | 100 |
| COc1ccc(Cl)cc1NC(=O)C(C)Nc1ccc(-c2ccccc2)cc1 (stereo not drawn) | 91 |
| Cl.OC(c1cccc(OCc2ccccc2)c1)C1CN(CCc2ccccc2)CCC1(O)c1ccccc1 (stereo not drawn) | 98 |
| CS(=O)(=O)Nc1cccc(-c2cnc3[nH]cc(-c4cc(N)cc(C(=O)O)c4)c3c2)c1 | 96 |
| N#CC(c1ccc(Cl)cc1)c1ccc2c(C(F)(F)F)cc(C(F)(F)F)nc2n1 (stereo not drawn) | 97 |
| Cc1ccc2nc(N/C(N)=N/C(=O)NC3CCCCC3)nc(C)c2c1 | 99 |
| COc1ccc(CNCCCCCNCc2ccc(Cl)c(Cl)c2)cc1Cl | 98 |

Test system: Plasmodium falciparum
Assay: GSK_TCMDC: Inhibition of Plasmodium falciparum Dd2 in whole red blood cells, using parasite LDH activity as an index of growth. Test compounds present at 2uM
Assay type: functional

| Compound | Inhibition [%] |
| --- | --- |
| CO/C(=C\C=C\c1cc2cc(Cl)c(Cl)cc2[nH]1)C(=O)NC1CC2CCC(C1)N2C.Cl (stereo not drawn) | 23 |
| CC=CC(=O)N1CCN(c2nccc(-c3ccc(C(C)(C)C)cc3)n2)CC1 | 70 |
| COc1ccc(CCNCc2cc3c(C(C)(C)C)nn(-c4ccc(Cl)cc4)c3[nH]c2=O)cc1OC | 99 |
| CN=c1nc(NN=Cc2ccccc2Cl)[nH]c(=Nc2cccc(C(F)(F)F)c2)[nH]1.Cl | 0 |
| N#Cc1ccc(N2CCN(Cc3cccc(-c4cccc(-c5nc6cc(F)ccc6[nH]5)c4)c3)CC2)nc1.O=C(O)C(F)(F)F | 52 |
| O=C(Nc1cccc(CN2CCCN(Cc3cccc(Cl)c3)CC2)c1)c1ccc(-c2ccccc2)cc1.O=C(O)C(F)(F)F | 14 |
| CC(C)(CNC(=O)C1CCN(CCOc2ccc(Cl)cc2)CC1)c1nc(-c2ccc(Cl)c(O)c2)c(-c2ccncc2)[nH]1.Cl | 5 |
| O=C(Nc1cccc(CN2CCN(Cc3cccc(O)c3)CC2)c1)c1ccc(Cl)c(Cl)c1.O=C(O)C(F)(F)F | 35 |
| NS(=O)(=O)c1ccc(CNC(=O)c2cnc3c(O)cccc3c2Nc2cccc(NC(=O)c3ccc(Cl)c(Cl)c3)c2)cc1.O=C(O)C(F)(F)F | 35 |
| Cl.N#Cc1cccc(C(O)C2CN(CCC3CCCCC3)CCC2(O)c2ccccc2)c1 (stereo not drawn) | 100 |
| Br.Cc1cc(F)ccc1Nc1nc(N(C)c2ccccc2)c2cccc(O)c2n1 | 81 |
| O=C(Nc1ccc(C(=O)N2CCN(CCN3CCN(c4cccc(C(F)(F)F)c4)CC3)CC2)cc1)c1cc(Cl)cc(Cl)c1 | 19 |
| c1ccc(COc2ccc(C3CCCCC3)cc2)nc1 | 1 |
| Cc1cc(N(C)CCN(C)C)nc(Nc2ccc(Br)cc2)n1 | 23 |
| O=C(NC(=O)c1ccccc1)NC1CCN(c2ccnc3cc(Cl)ccc23)C1.O=C(O)C(F)(F)F (stereo not drawn) | 99 |
| COc1ccc(C2CC(c3ccccc3O)=NN2C(=O)c2ccco2)cc1OC (stereo not drawn) | 68 |
| CCCc1cc(C(=O)N[C@@H](Cc2ccccc2)[C@H](O)CNC(C)(C)c2cccc(OC)c2)c(F)c(N2CCCC2=O)c1.O=CO | 98 |
| CC(C)c1ccc(NC(=O)c2ccc(NCCCN(C)Cc3ccccc3)c([N+](=O)[O-])c2)cc1 | 35 |
| O=C(Nc1cccc(CN2CCCN(CC3CC3)CC2)c1)c1ccc(Cl)c(Cl)c1.O=C(O)C(F)(F)F | 5 |
| CC(=O)C1=NN(c2ccc(C)cc2)C(c2cccs2)N1c1ccccc1 (stereo not drawn) | 64 |

| Compound | Inhibition [%] |
| --- | --- |
| N=C1NC(=N)N(OCCCCCCON2C(=N)NC(=N)NC2C=Cc2ccccc2)C(C=Cc2ccccc2)N1 (stereo not drawn) | 94 |
| CN(C)CCN(C)Cc1nc(-c2ccc3c(Nc4ccc(Oc5ccccc5)cc4)ccnc3c2)cs1 | 100 |
| CC(C)CNCc1ccc(-c2cccc(CNc3ccc4ncccc4c3)c2)cc1.O=C(O)C(F)(F)F | 31 |
| Cc1cc(OCC2CCN(c3ncc(C(=O)Nc4ccccc4)cc3Cl)CC2)ccc1F | 87 |
| CC(C)NCc1ccc(-c2ccc(NC(=O)c3ccc(Cl)cc3)cc2)cc1.O=C(O)C(F)(F)F | 8 |
| CCNc1cc(C(=O)N[C@@H](Cc2ccccc2Cl)[C@H](O)CNC2CCCCC2)cc(N2CCCCS2(=O)=O)c1.Cl | 97 |
| Cc1ccc(NC(=O)c2ccc3ncccc3c2)cc1OC1CCN(CCC(C)C)C1.O=C(O)C(F)(F)F (stereo not drawn) | 62 |
| COc1ccccc1CCNc1nc(C)cc(N[C@@H](CC(C)C)C(=O)Nc2ccccc2)n1.O=C(O)C(F)(F)F | 76 |
| O=C1OC2(CCN(C(=O)c3ccc(-n4cnnn4)cc3)CC2)CN1Cc1ccc(Cl)c(Cl)c1 | 70 |
| CCCCCCCN1CC[C@@H](CCC(O)c2ccnc3ccc(OC)cc23)[C@@H](CC)C1 (stereo partly drawn) | 93 |
| COc1ccc(OC)c(-c2cccc(-c3cccc(NC(=O)c4ccc([N+](=O)[O-])o4)c3)n2)c1 | 97 |
| CC(=O)Nc1ccc(OCCCCN(Cc2ccccc2C(F)(F)F)c2ccc(C#N)c(C(F)(F)F)c2)c(Cl)c1 | 71 |
| CN1CCC(NCc2cccc(-c3cccc(S(=O)(=O)NCc4ccccc4)c3)c2)CC1.O=C(O)C(F)(F)F | 6 |
| Cc1cccc2nc(-c3ccc(-c4cccc(C(=O)N5CCCCC5C(C)O)c4)s3)[nH]c12 (stereo not drawn) | 53 |
| COc1ccc(Cl)cc1NC(=O)C(C)Nc1ccc(-c2ccccc2)cc1 (stereo not drawn) | 89 |
| Cl.OC(c1cccc(OCc2ccccc2)c1)C1CN(CCc2ccccc2)CCC1(O)c1ccccc1 (stereo not drawn) | 98 |
| CS(=O)(=O)Nc1cccc(-c2cnc3[nH]cc(-c4cc(N)cc(C(=O)O)c4)c3c2)c1 | 96 |
| N#CC(c1ccc(Cl)cc1)c1ccc2c(C(F)(F)F)cc(C(F)(F)F)nc2n1 (stereo not drawn) | 54 |
| Cc1ccc2nc(N/C(N)=N/C(=O)NC3CCCCC3)nc(C)c2c1 | 94 |
| COc1ccc(CNCCCCCNCc2ccc(Cl)c(Cl)c2)cc1Cl | 43 |
